In PubChem BioAssay AID651871 (Sanford-Burnham Center for Chemical Genomics, 2012):
“And” between values parts separate entries of the source, which are not always exact repeats. Identical values can stand only once.

test system: H9c2; experiment: cardiomyocyte survival under oxidative or metabolic stress – cell-based, panel, H9c2 and HL-1, ATP luminescence, set 2, SAR follow-up (AID 651871); details: H9c2/HL-1 cardiomyocytes, 2-deoxyglucose stress, with 2-deoxyglucose; run 14, at 79 µM (top of the series);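 further: cells exposed to stressor for 2 h before ATP readout; reference of the scale not given here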

| Compound | activity (protection/inhibition) |
| --- | --- |
| COc1ccc2nc(-c3cc(OC)c(OC)c(OC)c3)cc(C(=O)NCC(=O)Nc3ccc(C(C)=O)cc3)c2c1 | 89.3% |
| CCOC(=O)c1cccc(NC(=O)CNC(=O)c2cc(-c3cc(OC)c(OC)c(OC)c3)nc3ccccc23)c1 | 95.1% |
| COc1ccc2c(c1OC)C(=O)N1c3ccccc3C(=O)N(Cc3cccc(Cl)c3Cl)C21 (stereo not drawn) | 74.7% and 78.2% and -6.22% |
